Results reported in the supplement of paper PMC9694430.

Experiments:
Assay in all cases: thermal shift delta Tm vs DMSO control; higher = stronger stabilization (binding)
Conditions in all cases: 12.5 µM; protein concentration 2 µM
[1] = tested on: LOC_OS04G57630-cb004
Procedure, shortened: (§1)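 Rice kinase domain constructs, made in E. coli and purified, were placed in 96-well plates at 2 μM in 19.5 μl of 100 mM potassium phosphate pH 7.5, 150 mM NaCl, 10% glycerol and 5 × SYPRO Orange, with compound in DMSO. A temperature ramp from 25°C to 95°C at 0.05°C/s was used for differential scanning fluorimetry. The melting temperature shift is a triplicate mean compared with DMSO-only protein, derived from Boltzmann fits.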

[2] = tested on: LOC_OS05G07850-cb002
Procedure, shortened: as §1

[3] = tested on: LOC_OS05G28520-cb001
Procedure, shortened: as §1

[4] = tested on: LOC_OS05G30820-cb001
Procedure, shortened: as §1

[5] = tested on: LOC_OS05G43570-cb004
Procedure, shortened: as §1

[6] = tested on: LOC_OS06G16330-cb003
Procedure, shortened: as §1

[7] = tested on: T1, LOC_OS06G22820-cb001
T1 sequence (whole entry): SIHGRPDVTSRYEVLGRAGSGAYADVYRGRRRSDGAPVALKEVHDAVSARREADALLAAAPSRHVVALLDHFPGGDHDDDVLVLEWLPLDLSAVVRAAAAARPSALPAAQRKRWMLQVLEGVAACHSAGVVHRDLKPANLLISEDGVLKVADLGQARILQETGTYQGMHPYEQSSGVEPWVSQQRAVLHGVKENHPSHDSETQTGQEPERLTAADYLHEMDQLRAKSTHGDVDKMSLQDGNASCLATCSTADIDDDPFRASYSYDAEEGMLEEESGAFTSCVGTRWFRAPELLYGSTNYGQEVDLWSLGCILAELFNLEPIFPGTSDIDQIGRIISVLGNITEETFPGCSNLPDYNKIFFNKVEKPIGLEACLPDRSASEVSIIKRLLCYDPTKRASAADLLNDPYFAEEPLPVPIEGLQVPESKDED
Procedure, shortened: as §1

[8] = tested on: LOC_OS07G06570-cb004
Procedure, shortened: as §1

[9] = tested on: LOC_OS07G07230-cb001
Procedure, shortened: as §1

[10] = tested on: LOC_OS05G16824-cb004
Procedure, shortened: as §1
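Also: purified Escherichia coli-expressed rice kinase domain construct.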

Chain of LOC_OS06G16330-cb003 (as listed by the source): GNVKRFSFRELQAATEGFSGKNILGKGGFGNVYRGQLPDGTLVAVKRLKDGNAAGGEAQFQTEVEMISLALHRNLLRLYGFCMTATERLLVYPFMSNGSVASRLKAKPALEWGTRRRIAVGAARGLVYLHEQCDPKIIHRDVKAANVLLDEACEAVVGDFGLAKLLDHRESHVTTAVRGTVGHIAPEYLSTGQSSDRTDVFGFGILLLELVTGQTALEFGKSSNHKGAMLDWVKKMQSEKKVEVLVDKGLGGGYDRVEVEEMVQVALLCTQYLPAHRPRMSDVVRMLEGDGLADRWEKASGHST

Compound | thermal shift delta Tm [1] [°C] | thermal shift delta Tm [2] [°C] | thermal shift delta Tm [3] [°C] | thermal shift delta Tm [4] [°C] | thermal shift delta Tm [5] [°C] | thermal shift delta Tm [6] [°C] | thermal shift delta Tm [7] [°C] | thermal shift delta Tm [8] [°C] | thermal shift delta Tm [9] [°C] | thermal shift delta Tm [10] [°C]
Cc1cc(O)c2c(c1)C(=O)c1cccc(O)c1C2=O [Chrysophanic Acid] | -0.6 | 1.45 | 0.74 | 0.15 | -0.12 | -0.34 | -0.85 | 1.81 | -0.41 | –
CC1(C)OC(=O)C=C[C@]2(C)[C@H]3CC[C@@]4(C)[C@H](c5ccoc5)OC(=O)[C@H]5O[C@]54[C@]3(C)C(=O)C[C@@H]12 [Obacunone] | -0.08 | -0.17 | 0.17 | 0.18 | 0.33 | -0.35 | 0.3 | 1.76 | 0.44 | 0.73
O=C(/C=C/c1ccc2ccccc2n1)c1ccncc1 | 3.08 | 9.31 | 0.46 | 0.47 | 0.37 | 1.41 | 0.76 | 0.69 | 0.31 | 4.2
C=CC(=O)N1CCC(Oc2cc3c(Nc4ccc(Cl)c(Cl)c4F)ncnc3cc2OC)CC1 [Poziotinib (HM781-36B)] | 0.32 | 4.97 | 0.58 | 0.44 | 0.15 | 8.31 | 0.44 | 0.72 | 0.28 | -0.85
CCCCCCCCCCCCCCCCn1cc[n+](Cc2ccccc2)c1C | -3.77 | 0.19 | -2.62 | -1.41 | -3.26 | -4.53 | -0.65 | -1.18 | -0.82 | –
Cc1ccccc1-n1c(Cn2nc(-c3cccc(O)c3)c3c(N)ncnc32)nc2cccc(C)c2c1=O | – | 0.71 | 0.91 | 0.79 | 0.31 | – | – | – | 1 | -1.12
Cn1sc(=O)n(Cc2ccccc2)c1=O | -1.01 | -2.47 | 1.84 | 0.45 | 0.04 | – | 0.72 | 0.43 | -0.42 | 4.99
CCOc1cc(C(=O)N2CCC(N3CCN(C)CC3)CC2)ccc1Nc1ncc2c(n1)N(C1CCCC1)c1ccccc1C(=O)N2C | -0.22 | 1.11 | 0.22 | 0.32 | 0.17 | 0.04 | 0.34 | 0.95 | -0.25 | 0.71
Cc1ncc(CO)c(CO)c1O [Pyridoxine] | -0.04 | 0.43 | -0.11 | 0.06 | 0.36 | -0.45 | 0.67 | 1.06 | 0.72 | –
C=CC(=O)Nc1cccc(Nc2nc(Nc3ccc(OCCOC)cc3)ncc2F)c1 | 3.06 | 12.6 | 1.99 | 1.06 | 1.03 | 7.95 | 0.96 | 0.79 | 0.63 | 5.6
COc1cccc2cc(-c3nc([C@H]4CC[C@H](C(=O)O)CC4)n4ncnc(N)c34)[nH]c12 | 0.17 | 3.87 | 0.34 | 0.73 | 0.5 | -0.07 | 0.66 | 0.52 | 0.08 | -4.58
CCC[C@H](NC(=O)/C(C#N)=C/c1cccc(Br)n1)c1ccccc1 [Degrasyn (WP1130)] | -2.22 | -0.67 | -0.84 | 0.52 | -0.8 | -2.97 | 0.49 | -0.53 | 0.24 | –
Cn1cc(C2=C(c3ccc(Cl)cc3Cl)C(=O)NC2=O)c2ccccc21 | 0.28 | 2.36 | 2.17 | 0.49 | 0.84 | – | 1.02 | 2.2 | 0.68 | 0.19
C[C@H](Nc1ncnc2[nH]cnc12)c1cc2ccc(F)cc2nc1-c1ccccn1 | 0.18 | 0.48 | 0.62 | 0.48 | 0.58 | 0.43 | 0.53 | 0.76 | 0.2 | 0.99
CC(C)(C)c1cc(NC(=O)Nc2ccc(-c3cn4c(n3)sc3cc(OCCN5CCOCC5)ccc34)cc2)no1 [Quizartinib (AC220)] | 0.97 | 1.54 | 0.28 | 0.82 | 0.27 | 0 | 0.73 | 1.04 | 0.45 | -1.62
CN(C)S(=O)(=O)c1ccc2c(c1)/C(=C/c1cc3c([nH]1)CCCC3)C(=O)N2 | 1.35 | 7.38 | 1.28 | 1.28 | 0.71 | – | 1.01 | 1.01 | 0.86 | -3.8
CCn1c(C(=O)N(C2CC2)C2CC2)cc2c3c(ncn3C)c(Nc3cc(C)n(C)n3)nc21 | 0.17 | 6.42 | 0.88 | 0.47 | 0.51 | 2.11 | 0.64 | 1.49 | 0.76 | 2.92
Cc1nc2c(-c3cnc(N)nc3)nc(N3CCOCC3)nc2n1C(C)C | 0.5 | 2.64 | 0.5 | 0.32 | – | – | – | 1.35 | -0.09 | 0.17
Oc1ccc(-c2nc(-c3ccc(F)cc3)c(-c3ccncc3)[nH]2)cc1 | 0.57 | 1.26 | 1.33 | 0.88 | 1.13 | 0.09 | 0.97 | 1.08 | 0.48 | –
CN(C)C/C=C/C(=O)Nc1cc2c(Nc3ccc(F)c(Cl)c3)ncnc2cc1O[C@H]1CCOC1 [Afatinib (BIBW2992)] | -0.38 | 7.09 | 0.25 | 0.35 | 0.5 | 1 | 0.48 | 0.78 | 0.57 | 0.09
CCS(=O)(=O)Nc1ccc2c(c1)/C(=C(/Nc1ccc(CN3CCCCC3)cc1)c1ccccc1)C(=O)N2 [Hesperadin] | 7.62 | 11.8 | -0.02 | 2.48 | 0.56 | 13.1 | 0.6 | 0.84 | -0.17 | 16.8
